uPA surface inh: cell surface uPA generation inhibition; 0.31% of 330,000 active; AID 540303; cell surface uPA generation assay, qHTS; Potency, µM (titrated, usually from 38.3 µM), without a hit: at the highest dose activity change, negative = inhibition, actives largely listed as inhibitors; active = well fitted inhibition curve with a large enough effect; inconclusive = small, poorly fitted or top-dose-only effect; inactive = no such curve, though single readings can be large or run the other way; tested in mouse RAW 264.7 cells; also: potency is read from the fitted curve at half-maximal effect; % is scaled to controls: 0 for no effect and ±100 for the full control effect; nearly all actives have a fitted effect of over 55% in size
PTAP TSG101 blk: blocks PTAP/TSG101 interaction to inhibit HIV-1 budding. Q99816. Fluorescence polarization, FITC-PTAP peptide / Tsg101 binding. Potency, µM (doses to about 115 µM), without a hit: at the highest dose activity change, negative = inhibition, actives largely listed as inhibitors. 340,000 tested, under 10 active; active = well fitted inhibition curve with a large enough effect in the main read-out, with a control signal flat, not every such curve was filed as active; inconclusive = small, poorly fitted or top-dose-only effect, or effect the other way, or a change in a side signal; inactive = no such curve, though single readings can be large or run the other way; also: potency is read from the fitted curve at half-maximal effect; % of control where 0% means no effect
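Tsg101 binding domain (10 uM final) was mixed with compound and a FITC-labeled PTAP peptide (50 nM final) in HEPES pH 7.5 buffer with NaCl, Tween 20, EDTA and TCEP; fluorescence polarization was read after 20 min at r.t.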
VDR inh: inhibitors of human vitamin D receptor; P11473; VDR-SRC2-3 peptide fluorescence polarization, 2 h; Potency, µM, inactives show max response, negative = inhibition, usual class: inhibitors; 0.93% of 400,000 active; AID 504847; also: potency is read from the fitted curve at half-maximal effect; % is scaled to controls: 0 for no effect and ±100 for the full control effect
Target sequence (P11473 whole entry, looked up): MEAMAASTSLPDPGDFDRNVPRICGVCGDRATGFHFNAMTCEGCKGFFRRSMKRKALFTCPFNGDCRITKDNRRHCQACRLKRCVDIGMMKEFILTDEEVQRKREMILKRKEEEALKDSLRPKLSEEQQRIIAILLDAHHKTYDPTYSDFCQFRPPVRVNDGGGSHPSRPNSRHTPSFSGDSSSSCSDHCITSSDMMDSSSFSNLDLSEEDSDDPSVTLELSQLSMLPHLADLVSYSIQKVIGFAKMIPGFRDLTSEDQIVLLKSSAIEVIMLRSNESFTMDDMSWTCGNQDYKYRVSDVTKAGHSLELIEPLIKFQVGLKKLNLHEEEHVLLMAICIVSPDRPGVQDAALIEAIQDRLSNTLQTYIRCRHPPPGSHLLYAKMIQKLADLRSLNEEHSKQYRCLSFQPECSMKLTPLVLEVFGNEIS
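Fluorescence polarization assay of small-molecule disruption of VDR binding to coregulator peptide SRC2-3. Compounds and controls pin-transferred, then read after 2 h incubation at ambient room temperature.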
PLK1 PBD block: inhibitors of human PLK1 polo-box domain binding; 2.8% of 360,000 active; Plk1 PBD binding of FITC phosphopeptide, fluorescence polarization; AID 720504; P53350; Potency, µM, without a hit: max response, negative = inhibition, usual class: inhibitors; also: potency is read from the fitted curve at half-maximal effect; series mostly up to about 57 µM; % is scaled to controls: 0 for no effect and ±100 for the full control effect; nearly all actives have a fitted effect of over 65% in size
TSHR antagonist: antagonists of human thyroid stimulating hormone receptor; P16473; TSHR-expressing cells, TSH-stimulated cAMP HTRF, 2 h; active compounds read low; activity change, negative = inhibition, % at 11.5 µM; 0.2% of 330,000 active; AID 504810;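 active = activity change below a set negative limit, meaning inhibition stronger than a set level, cut at about -70% in these data; inconclusive = activity change between two set negative limits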; also: % is scaled to controls: 0 for no effect and ±100 for the full control effect
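Antagonism was scored as loss of TSH-driven cAMP in TSHR cells, stimulated with 4nM TSH (EC80) for 2 hours at 37 deg C and detected by homogeneous HTRF competition immunoassay.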
Numbers without * were called inactive; ? = inconclusive; . = no result given. In the library only some 3.1% were active in any assay of this set; here they are far more common. Unless noted, calls follow the shape of the dose curve; as a rule, active = well fitted curve in the direction sought with a large enough effect; inconclusive = small, poorly fitted or top-dose-only effect, or another doubt; inactive = no such curve, though single readings can be large; an effect the other way counts as inactive or inconclusive.

SMILES	uPA surface inh	PTAP TSG101 blk	VDR inh	PLK1 PBD block	TSHR antagonist
COC(=O)c1ccc(N2NC(=O)/C(=C/c3cc(OC)c(OC)c(OC)c3)C2=O)cc1	-6%	-6%	71µM*	8.4µM*	-11
COc1ccc(OCC(=O)Nc2ccc3c(c2)nc(CCN2CCCC2)n3C)cc1	1%	3%	3%	-2%	0
CC(=O)Oc1ccc2nc(/C=C/c3ccccc3)oc(=O)c2c1	-10%	-1%	3%	-9%	-78*
COc1ccc(-c2ccc(/C=N/N3C(=O)C4C5C=CC(C6CC56)C4C3=O)o2)c([N+](=O)[O-])c1 (centres undefined)	-5%	-5%	?	2%	2
COc1ccc2c(c1)O[C@@H](c1cccc(C(F)(F)F)c1)[C@H](OC(=O)NS(=O)(=O)c1ccc(C)cc1)C2=O	.	.	7%	.	.
CC(C)C/C(O)=C/c1nc2cc(Cl)ccc2oc1=O	1.4µM*	-1%	-8%	-7%	7
COc1ccc(N2CC(O)=C(c3nc(-c4ccccc4)cs3)C2=N)cc1	4%	2%	?	13µM*	2
O=C(CCC1CCCN(C(=O)CC2=CCCCC2)C1)N1CCN(c2ccccn2)CC1 (centres undefined)	-3%	-2%	79µM*	8.4µM*	9
O=C1c2cccc3c(O)ccc(c23)C(=O)N1Cc1ccccc1	-6%	?	9%	6µM*	-45
CC1=C(C)/C(=N\OC(=O)/C=C/c2ccccc2)C=CC1=O	-7%	-6%	?	3µM*	-6
C=C(C(=O)c1ccccc1)C(C)C(=C)C(=O)c1ccccc1	11%	-11%	79µM*	2%	-8
O=S(=O)(Nc1ccccc1F)c1cccc(NC(=S)NCCN2CCOCC2)c1	-5%	0%	35µM*	0.95µM*	-3
O=C(NCC1CC1)c1ccc(Nc2nc3ccc(Br)cc3[nH]2)cc1	0%	-5%	-8%	11µM*	-10
COc1cc(C(=O)Nc2ccc3c(c2)nc(C)n3C)cc(OC)c1OC	5.6µM*	-4%	3%	3%	-8
COc1cccc(-c2nnc(-c3ccco3)o2)c1	-13%	-3%	?	30µM*	-1
Oc1ccc(/C=N/NC(=S)Nc2cccnc2)cc1	4µM*	-1%	8%	3%	3
CC(CCc1ccccc1)NS(=O)(=O)c1ccccc1 (centres undefined)	-2%	-2%	4%	-3%	16
CC(C)(C)c1ccc(C(=O)N2CCN(Cc3cc(=O)n4nc(-c5ccccc5F)sc4n3)CC2)cc1	.	.	4%	.	.
CC(C)(C)C(=O)Nc1nc2c(s1)COc1ccccc1-2	-2%	0%	?	-18%	-15
COc1cc(N(C)C)ccc1C=c1c2ccccc2n2c1cc(-c1ccccc1)[n+]2C	-12%	-1%	79µM*	?	.
O=C(OCc1cnc(Cl)s1)c1ccccc1Cl	5%	-2%	3%	-15%	-4
CCOc1ccc(-c2nn[nH]n2)cc1OCC	4%	0%	43%	3%	-5
C/C(N)=C(/C#N)C(=O)COC(=O)c1ccccc1Oc1ccccc1	4%	0%	?	27µM*	3
Cc1ccc(-n2c(N)c(C(N)=O)sc2=S)cc1	3%	-2%	71µM*	6µM*	45
C/C=C(\C=C\[C@@H](C)C/C=C/CC/C=C/C=C\C[C@@H](OC)/C(C)=C\C=C(C)C)CC(=O)O	.	.	-11%	.	.
SMILES	uPA surface inh	PTAP TSG101 blk	VDR inh	PLK1 PBD block	TSHR antagonist
CC1(C)N=c2ccc([N+](=O)[O-])c(N)c2=[N+]1[O-]	10µM*	-4%	-6%	0%	-6
CC(C)C[C@@H](CNCC(=O)[C@H](Cc1ccccc1)NC(=O)c1[nH]cnc1C(=O)N[C@@H](C)CN)NC(=O)c1nc[nH]c1C(=O)N[C@@H](C)C(=O)O	12%	0%	-11%	-22%	.
Cc1ccc(Sc2c(C)nn(C(=O)c3ccc(Cl)cc3)c2C)cc1	.	.	4%	.	.
CC(=O)NC1C(=O)N(Cc2ccccc2)c2ccc(Br)cc21 (centres undefined)	1%	-5%	?	27µM*	1
Cn1c(/C=C/c2ccccc2[N+](=O)[O-])nc2ccccc2c1=O	0%	-2%	-3%	-4%	-7
CCOC(=O)C1=C(C)N=c2s/c(=C\c3ccc(C(=O)O)cc3)c(=O)n2C1c1ccc(F)cc1 (centres undefined)	-4%	-10%	?	30µM*	-7
O=C(CC[C@H]1O[C@@H](n2cnc3c(NC(=O)c4ccccc4)ncnc32)[C@H](O)[C@@H]1O)NCCCN1CCCC1=O	.	.	.	-4%	.
CC(CC(=O)N1CCN(C(=O)c2ccccc2)CC1)c1ccccc1 (centres undefined)	-6%	-2%	-3%	-7%	-3
COc1ccc(N2CSC3=C(C#N)C(c4cccs4)CC(=O)N3C2)cc1 (centres undefined)	.	-4%	-9%	-13%	13
CCC1CCC(C(=O)NC(C(=O)NCCN(CC(C)C)CC(C)C)C(C)C)CC1 (centres undefined)	.	.	0%	.	.
Cn1nc([N+](=O)[O-])nc1Oc1ccccc1F	-3%	-1%	-25%	24µM*	-3
COc1ccccc1CNC(=O)C(=O)c1cn(CC(=O)N2CCCC2)c2ccccc12	-1%	-1%	1%	-9%	6
Cc1ccc(CN2CCCn3nc(C(=O)NCCc4ccccc4Cl)cc3C2=O)cc1	.	.	5%	.	.
CN1CCN(C2=C(Cl)C(=O)C(c3cnc(N4CCCCC4)s3)=C(Cl)C2=O)CC1	-7%	-1%	50µM*	3.8µM*	1
CCCC1CCc2c(sc(N)c2C(N)=O)C1 (centres undefined)	1%	1%	?	27µM*	-6
CCN(CC)CCn1c2c(c(SCC(=O)Nc3cccc(C(F)(F)F)c3)nc1=O)CCC2	.	.	6%	.	.
C=CCOC(=O)N[C@H](/C(C(=O)OC)=C(\C)NCc1ccccc1)c1cccc(F)c1	.	.	-13%	.	.
COc1ccc(S(=O)(=O)Nc2nnc(CC(C)(C)C)s2)cc1	4%	-1%	-7%	30µM*	-10
COc1ccc(Br)c(Cn2c(C)c(C(=O)NCc3ccccc3C(F)(F)F)sc2=O)c1	.	.	.	-2%	.
CCc1cccc(C)c1NC(=O)CCCn1c(=O)c2cccn2c2cccnc21	2%	0%	?	24µM*	15
O=C(O)CCn1cc(/C=C/C(=O)c2ccc(Cl)cc2)c(-c2ccc(Br)cc2)n1	-8%	-5%	40µM*	?	-17
Cc1cc(NC(=O)COC(=O)c2c(Cl)cccc2Cl)no1	-4%	0%	-4%	0%	32
O=C(COC(=O)c1ccccn1)NC(=O)c1ccccc1	-18%	-6%	4%	0%	6
COc1ccc(-n2nnnc2SCC(=O)N2CCN(C(=O)c3ccco3)CC2)cc1OC	-2%	1%	-23%	19µM*	8
CCCCNc1nc(Oc2ccc(=O)n(-c3ccccc3)n2)nc(N(CC)CC)n1	.	.	-1%	.	.
